The text below walks through data of the supplement of paper PMC10849652.

The full data set covers some 7,900 targets. This sample favours those with a hit. About 0.6% of all pairs of compound and target were hits. Values without a mark were called inactive.

Chain of UniProt Q9Y6H1 (Q9Y6H1 whole entry, looked up): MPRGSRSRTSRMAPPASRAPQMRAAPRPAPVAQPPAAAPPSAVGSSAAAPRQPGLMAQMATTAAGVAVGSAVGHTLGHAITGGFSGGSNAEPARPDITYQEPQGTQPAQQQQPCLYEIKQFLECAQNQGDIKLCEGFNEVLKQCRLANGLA
Chain of UniProt Q8WUD6 (Q8WUD6 whole entry, looked up): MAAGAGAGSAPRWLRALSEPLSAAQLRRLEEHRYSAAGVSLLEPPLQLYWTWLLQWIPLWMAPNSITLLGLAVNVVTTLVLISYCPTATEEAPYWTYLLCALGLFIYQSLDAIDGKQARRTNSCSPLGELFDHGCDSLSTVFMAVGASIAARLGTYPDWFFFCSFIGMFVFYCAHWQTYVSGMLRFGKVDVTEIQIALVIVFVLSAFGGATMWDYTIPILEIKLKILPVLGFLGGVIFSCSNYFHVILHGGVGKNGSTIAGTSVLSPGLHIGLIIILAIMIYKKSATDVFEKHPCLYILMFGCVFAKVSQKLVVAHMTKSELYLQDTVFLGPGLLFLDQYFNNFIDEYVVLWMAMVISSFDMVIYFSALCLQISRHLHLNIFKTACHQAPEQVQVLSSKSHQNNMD
Chain of UniProt P55210 (P55210 whole entry, looked up): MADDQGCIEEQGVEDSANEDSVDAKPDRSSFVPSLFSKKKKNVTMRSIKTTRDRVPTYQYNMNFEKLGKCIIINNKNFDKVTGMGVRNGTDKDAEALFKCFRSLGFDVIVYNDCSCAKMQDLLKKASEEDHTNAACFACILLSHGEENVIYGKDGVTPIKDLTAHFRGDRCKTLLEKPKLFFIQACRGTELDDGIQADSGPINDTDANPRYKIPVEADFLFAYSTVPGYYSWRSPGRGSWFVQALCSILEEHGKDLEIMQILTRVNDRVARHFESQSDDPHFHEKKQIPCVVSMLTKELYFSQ
Chain of UniProt P55211 (P55211 whole entry, looked up): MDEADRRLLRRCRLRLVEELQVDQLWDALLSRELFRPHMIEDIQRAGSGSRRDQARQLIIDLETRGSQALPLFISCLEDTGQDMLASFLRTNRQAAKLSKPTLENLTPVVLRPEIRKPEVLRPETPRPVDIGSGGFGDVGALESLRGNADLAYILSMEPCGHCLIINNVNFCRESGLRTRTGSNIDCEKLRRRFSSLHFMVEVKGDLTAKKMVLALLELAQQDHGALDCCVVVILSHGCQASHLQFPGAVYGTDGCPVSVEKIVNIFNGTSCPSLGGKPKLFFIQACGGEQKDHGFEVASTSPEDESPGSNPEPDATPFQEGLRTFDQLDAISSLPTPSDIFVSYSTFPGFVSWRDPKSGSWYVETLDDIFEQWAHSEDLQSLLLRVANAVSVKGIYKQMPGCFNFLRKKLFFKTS
Chain of UniProt Q14790 (Q14790 whole entry, looked up): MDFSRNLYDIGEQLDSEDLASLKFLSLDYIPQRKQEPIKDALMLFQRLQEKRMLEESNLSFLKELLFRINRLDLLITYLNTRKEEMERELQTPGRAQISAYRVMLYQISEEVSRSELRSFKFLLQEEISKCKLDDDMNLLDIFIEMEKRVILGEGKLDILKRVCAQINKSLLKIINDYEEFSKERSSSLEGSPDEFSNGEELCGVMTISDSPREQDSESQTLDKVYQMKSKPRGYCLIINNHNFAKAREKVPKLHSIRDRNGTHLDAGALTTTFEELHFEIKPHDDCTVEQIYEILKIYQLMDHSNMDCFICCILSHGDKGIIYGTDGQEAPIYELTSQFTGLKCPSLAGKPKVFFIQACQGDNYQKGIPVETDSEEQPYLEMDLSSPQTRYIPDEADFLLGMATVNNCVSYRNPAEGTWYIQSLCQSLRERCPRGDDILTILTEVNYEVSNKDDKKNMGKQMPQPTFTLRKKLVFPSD
Chain of UniProt P33552 (P33552 whole entry, looked up): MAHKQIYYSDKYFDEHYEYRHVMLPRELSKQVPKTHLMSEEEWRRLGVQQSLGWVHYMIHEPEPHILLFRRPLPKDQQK
Chain of UniProt P08962 (P08962 whole entry, looked up): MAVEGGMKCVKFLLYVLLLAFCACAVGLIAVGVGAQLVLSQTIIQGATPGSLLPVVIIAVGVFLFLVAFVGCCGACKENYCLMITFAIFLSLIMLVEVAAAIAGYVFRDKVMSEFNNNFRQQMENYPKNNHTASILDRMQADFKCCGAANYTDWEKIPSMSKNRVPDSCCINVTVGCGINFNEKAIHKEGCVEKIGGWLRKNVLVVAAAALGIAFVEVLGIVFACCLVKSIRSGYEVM
Chain of UniProt Q9H444 (Q9H444 whole entry, looked up): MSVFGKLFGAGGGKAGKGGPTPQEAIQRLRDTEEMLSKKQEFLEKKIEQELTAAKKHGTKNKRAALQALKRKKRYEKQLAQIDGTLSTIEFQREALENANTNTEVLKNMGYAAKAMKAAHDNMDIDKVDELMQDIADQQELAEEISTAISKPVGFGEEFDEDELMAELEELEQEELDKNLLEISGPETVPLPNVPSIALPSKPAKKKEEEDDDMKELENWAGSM
Chain of UniProt P86791 (P86791 whole entry, looked up): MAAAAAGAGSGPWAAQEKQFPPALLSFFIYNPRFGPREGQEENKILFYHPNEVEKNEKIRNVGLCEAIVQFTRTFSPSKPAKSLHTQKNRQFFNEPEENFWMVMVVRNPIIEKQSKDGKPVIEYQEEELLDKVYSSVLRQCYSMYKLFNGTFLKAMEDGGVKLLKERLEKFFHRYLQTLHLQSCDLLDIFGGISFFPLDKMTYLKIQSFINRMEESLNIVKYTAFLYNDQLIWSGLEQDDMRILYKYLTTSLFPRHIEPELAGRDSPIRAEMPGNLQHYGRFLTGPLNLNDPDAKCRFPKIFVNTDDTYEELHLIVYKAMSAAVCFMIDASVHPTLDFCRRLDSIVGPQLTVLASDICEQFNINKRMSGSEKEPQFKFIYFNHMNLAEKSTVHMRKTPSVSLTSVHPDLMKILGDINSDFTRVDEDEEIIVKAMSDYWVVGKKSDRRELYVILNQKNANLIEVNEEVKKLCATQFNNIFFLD
Chain of UniProt P14635 (P14635 whole entry, looked up): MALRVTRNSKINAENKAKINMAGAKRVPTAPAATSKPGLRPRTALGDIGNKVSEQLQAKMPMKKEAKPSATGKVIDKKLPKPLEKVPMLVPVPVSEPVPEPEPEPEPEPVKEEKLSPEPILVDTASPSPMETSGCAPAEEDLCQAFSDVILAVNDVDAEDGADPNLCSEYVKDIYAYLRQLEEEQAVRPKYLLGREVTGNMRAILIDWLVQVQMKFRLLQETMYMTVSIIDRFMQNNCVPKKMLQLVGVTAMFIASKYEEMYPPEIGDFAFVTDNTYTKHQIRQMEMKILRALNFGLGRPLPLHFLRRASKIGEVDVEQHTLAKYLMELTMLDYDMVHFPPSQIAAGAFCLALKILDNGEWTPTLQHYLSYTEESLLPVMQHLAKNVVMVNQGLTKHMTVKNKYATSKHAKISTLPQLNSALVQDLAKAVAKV
Chain of UniProt Q8N668 (Q8N668 whole entry, looked up): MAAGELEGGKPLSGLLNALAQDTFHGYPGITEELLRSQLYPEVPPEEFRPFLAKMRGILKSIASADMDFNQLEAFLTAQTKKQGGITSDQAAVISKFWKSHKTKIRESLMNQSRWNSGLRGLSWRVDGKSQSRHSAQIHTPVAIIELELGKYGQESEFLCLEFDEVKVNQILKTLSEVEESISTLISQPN
Chain of UniProt P50750 (P50750 whole entry, looked up): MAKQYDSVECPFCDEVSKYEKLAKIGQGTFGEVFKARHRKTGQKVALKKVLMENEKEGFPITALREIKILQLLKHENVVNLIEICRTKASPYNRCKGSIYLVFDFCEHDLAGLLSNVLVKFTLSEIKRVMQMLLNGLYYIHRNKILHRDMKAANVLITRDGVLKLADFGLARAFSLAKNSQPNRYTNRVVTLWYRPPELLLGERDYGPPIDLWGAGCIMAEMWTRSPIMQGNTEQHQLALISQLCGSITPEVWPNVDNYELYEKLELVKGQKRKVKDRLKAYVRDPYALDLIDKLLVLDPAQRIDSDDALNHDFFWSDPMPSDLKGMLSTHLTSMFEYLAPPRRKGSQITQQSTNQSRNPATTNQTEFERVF
Chain of UniProt P35219 (P35219 whole entry, looked up): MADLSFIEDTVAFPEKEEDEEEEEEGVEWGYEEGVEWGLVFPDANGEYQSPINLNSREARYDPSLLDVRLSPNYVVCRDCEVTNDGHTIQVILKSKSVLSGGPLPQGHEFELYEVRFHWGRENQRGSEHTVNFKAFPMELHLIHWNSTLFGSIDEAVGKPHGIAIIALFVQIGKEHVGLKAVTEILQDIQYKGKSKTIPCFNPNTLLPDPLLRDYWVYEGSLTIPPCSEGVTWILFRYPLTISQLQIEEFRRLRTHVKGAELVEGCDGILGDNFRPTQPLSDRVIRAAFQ
Chain of UniProt P11802 (P11802 whole entry, looked up): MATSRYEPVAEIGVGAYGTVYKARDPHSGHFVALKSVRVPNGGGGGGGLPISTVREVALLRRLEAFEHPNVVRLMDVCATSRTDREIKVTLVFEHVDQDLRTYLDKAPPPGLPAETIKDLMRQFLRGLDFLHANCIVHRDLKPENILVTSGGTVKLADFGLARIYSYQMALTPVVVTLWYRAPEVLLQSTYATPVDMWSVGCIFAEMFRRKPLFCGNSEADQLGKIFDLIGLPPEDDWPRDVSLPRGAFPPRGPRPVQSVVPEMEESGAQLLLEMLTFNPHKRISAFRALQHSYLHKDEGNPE
Chain of UniProt Q86X83 (Q86X83 whole entry, looked up): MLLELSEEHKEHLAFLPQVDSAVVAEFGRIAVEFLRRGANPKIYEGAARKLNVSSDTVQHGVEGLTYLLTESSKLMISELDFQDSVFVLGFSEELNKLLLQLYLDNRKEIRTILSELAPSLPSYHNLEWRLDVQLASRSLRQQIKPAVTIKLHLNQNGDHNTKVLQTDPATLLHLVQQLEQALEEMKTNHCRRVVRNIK
Chain of UniProt P60033 (P60033 whole entry, looked up): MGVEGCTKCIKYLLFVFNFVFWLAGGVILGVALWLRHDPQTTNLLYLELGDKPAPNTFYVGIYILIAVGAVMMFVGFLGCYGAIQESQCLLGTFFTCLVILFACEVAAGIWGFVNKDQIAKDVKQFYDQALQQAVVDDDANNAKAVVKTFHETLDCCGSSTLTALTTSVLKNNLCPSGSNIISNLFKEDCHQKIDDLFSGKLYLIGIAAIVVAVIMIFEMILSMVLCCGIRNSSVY

Compound in this assay: c1cn2cc(-c3ccc4cn[nH]c4c3)nc(Nc3ccc(N4CCOCC4)cc3)c2n1 [entospletinib]
As to the kind of experiment: log2 fold change, soluble protein after heating vs DMSO (PISA); higher = thermal stabilisation; K562 cells, 10 uM, 30 min; active = over 0.2 and 3.5 SD of the protein, either way, in both replicates (recomputed). The essentials:
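K562 cells (2×10^6 cells/mL) were treated with 10 μM compound for 30 min, and aliquots were heated for 3 min over 48°C-58°C. Pooled aliquots were extracted in PBS with 0.5% NP-40 at 4°C, and the supernatant after 21,000xg for 90 min was measured by TMTpro 16plex LC-MS/MS with channel sums equalised. Reported thermal stability, relative to control samples and from duplicates, is a log2 fold change.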
For CEBPZOS (UniProt A8MTT3), the log2 fold change is 0.203.
Under CD81 (UniProt P60033) stands 0.019; under CEP128 (UniProt Q6ZU80), -0.064; under CCNB1 (UniProt P14635), -0.015.
In the case of CNTN4 (UniProt Q8IWV2), the log2 fold change is -0.148.
Next, CHPT1 (UniProt Q8WUD6): 0.047.
On to CA8 (UniProt P35219), for which the log2 fold change was 0.094.
For the target CAMKK2 (UniProt Q96RR4), the log2 fold change is 0.011.
Under C15orf41 (UniProt Q9Y2V0) stands 0.032; under CDK4 (UniProt P11802), -0.069; under CLTB (UniProt P09497), -0.025.
Next, COASY isoform 2 (UniProt Q13057): -0.076; COMMD1 (UniProt Q8N668): -0.013; COX5A (UniProt P20674): 0.132.
Under CBX1 (UniProt P83916) stands 0.066; under CDK9 isoform 2 (UniProt P50750), 0.012; under CHMP4B (UniProt Q9H444), 0.044.
For the target CCZ1 (UniProt P86791), the log2 fold change was 0.039.
As for CLN3 (UniProt Q13286), the log2 fold change is 0.065.
Under CDC26 (UniProt Q8NHZ8) stands 0.023.
Under COMMD2 (UniProt Q86X83) stands 0.015.
Under CASTOR2 (UniProt A6NHX0) stands -0.104.
On to CSNK1A1 (UniProt P48729), for which the log2 fold change was 0.009.
Under CHCHD2 (UniProt Q9Y6H1) stands 0.028.
Next, CASP7 isoform 3 (UniProt P55210): 0; CKS2 (UniProt P33552): 0.04.
Under CHMP4C (UniProt Q96CF2) stands 0.036.
Consider C6orf120 (UniProt Q7Z4R8), for which the log2 fold change was -0.013.
On to CASP8 isoform 9 (UniProt Q14790), for which the log2 fold change was 0.005.
As for CAVIN1 (UniProt Q6NZI2), the log2 fold change is 0.076.
Next, CD63 (UniProt P08962): -0.049; COX5B (UniProt P10606): 0.005.
As for CLCN5 isoform 2 (UniProt P51795), the log2 fold change was -0.014.
Under CASP9 (UniProt P55211) stands -0.211; under CCDC9 (UniProt Q9Y3X0), 0.115; under CS (UniProt F8VU34), 0.063.
Next, CMTM3 (UniProt Q96MX0): 0.043; CD55 isoform 7 (UniProt P08174): -0.006.
